Source: PubChem BioAssay (Tox21)
Results filed as inconclusive are left out. Unmarked numbers belong to inactive results. Unless noted, calls come from the whole dose curve.

biological target: Nuclear receptor ROR-gamma (Homo sapiens) (UniProt P51449); test: qHTS assay to identify small molecule antagonists of the retinoid-related orphan receptor gamma (ROR-gamma) signaling pathway (AID 1159521; active = well fitted inhibition curve with a large enough effect in the repeat runs;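 note: CHO cells with doxycycline inducible ROR-gamma driving an RORE luciferase reporter; top concentration of the series differs between compounds; % is set by controls: 0 for no effect and ±100 for the full control effect; nearly all actives have a fitted effect of over 50% in size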); details: Tet-on RORgamma CHO cells, RORE-luciferase, 16 h; series mostly up to 92.4 µM; activity change, negative = inhibition: at the top concentration
Outline: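 Readout: ONE-Glo luciferase luminescence, 30 min at room temperature. System: Tet-on RORγ CHO, RORE-LUC. Sequence: compound 2 h, doxycycline 1 uM final, 16 h at 37 C.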

| SMILES | activity change, negative = inhibition |
| --- | --- |
| CCC/C(=N\OCC)C1=C(O)CC(CC(C)SCC)CC1=O (centres undefined) | -12.1% |
| COC(=O)C1=CCCN(C)C1 | 23.4% [at 42.5 µM] |
| CCC(C)n1c(=O)[nH]c(C)c(Br)c1=O (centres undefined) | -3.06% |

tested on: not listed separately; test: qHTS assay to identify small molecule agonists of the AP-1 signaling pathway - cell viability counter screen (AID 1159525); details: ME-180 AP-1-bla cells viability, ATP luminescence, 5 h; series mostly up to 76.8 µM; viability change, negative = cytotoxic: at the top concentration; note: nearly all actives have a fitted effect of over 55% in size
Outline: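 AP-1-bla ME-180 cells in Opti-MEM with 0.5% dialyzed FBS, compound exposure 5 h at 37 C in 15-point titration. Viability read in the same wells as ATP content by CellTiter-Glo luminescence, normalised to tetra-n-octylammonium bromide and DMSO controls.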

| SMILES | viability change, negative = cytotoxic |
| --- | --- |
| NC(=O)c1cc([N+](=O)[O-])cc([N+](=O)[O-])c1 | -0.893% [at 35.3 µM] |
| CN1CCC(O)(c2ccc(F)cc2)C(C(=O)c2ccc(F)cc2)C1 (centres undefined) | 12.1% [at 35.3 µM] |
| O=[N+]([O-])c1ccc2c3c(cccc13)CC2 | 1.78% |
| O=NN1CCCCC1 | 2.96% |
| CCCCc1ccc(O)cc1 | -2.22% |
| CC(Oc1ccc(Oc2ncc(C(F)(F)F)cc2Cl)cc1)C(=O)O (centres undefined) | -3.16% |
| Clc1ccccc1N1CCNCC1 | 4.4% [at 35.3 µM] |
| CC(CC(C#N)(c1ccccc1)c1ccccc1)N(C)C (centres undefined) | -2.9% |
| CC(Cl)(Cl)[N+](=O)[O-] | -0.746% |
| OCCBr | 0.435% |
| OC(Cn1cncn1)(c1ccc(F)cc1)c1ccccc1F (centres undefined) | -9.43% |
| N#CC(Cl)(Cl)Cl | 7.12% |
| CCCCOC(=O)c1ccccc1C(=O)O | -1.23% |
| N#Cc1c(Cl)cccc1Cl | -0.451% |
| CC(=O)Nc1cc([As](=O)(O)O)ccc1O | -1.62% [at 35.3 µM] |
| COP(N)(=S)Oc1ccccc1C(=O)OC(C)C (centres undefined) | 2.49% |
| CC1CCC(=O)O1 (centres undefined) | 0.941% |
| CC(COc1ccc(Oc2ccccc2)cc1)Oc1ccccn1 (centres undefined) | 0.377% |
| CNC(=O)Oc1ccc(N(C)C)c(C)c1 | 7.13% |

| SMILES | viability change, negative = cytotoxic |
| --- | --- |
| CNC(=O)Oc1c(C(C)(C)C)cc(C)cc1C(C)(C)C | 7.82% |
| C[N+](C)=CCl | 0.417% |
| CCOC(=O)C(c1c(O)c2ccccc2oc1=O)c1c(O)c2ccccc2oc1=O | -1.15% [at 35.3 µM] |
| COCC(=O)N(c1c(C)cccc1C)N1CCOC1=O | -11% |
| Cc1ncc2n1-c1ccc(Cl)cc1C(c1ccccc1F)=NC2 | -15.1% [at 35.3 µM] |
| O=CNC(N1CCN(C(NC=O)C(Cl)(Cl)Cl)CC1)C(Cl)(Cl)Cl (centres undefined) | 0.941% |
| CCOC(=O)CP(=O)(OCC)OCC | -8.57% |
| C#C[C@]1(O)C=C[C@H]2[C@@H]3CCC4=CC(=O)CC[C@@H]4[C@H]3CC[C@@]21CC | -0.291% [at 35.3 µM] |
| O=C(Nc1ccccc1)N(Cc1ccc(Cl)cc1)C1CCCC1 | -1.61% |
| C[C@@H]1CN(C2CCC(C#N)(c3ccc(F)cc3)CC2)CC[C@]1(C(=O)O)c1ccccc1 (some centres undefined) | 2.35% [at 35.3 µM] |
| C[C@]12CC[C@H]3[C@@H](CC=C4C[C@@H](O)CC[C@@]43C)[C@@H]1CC[C@@H]2O | 3.57% [at 35.3 µM] |
| CC(C(O)c1ccccc1)N(C)C/C=C/c1ccccc1 (centres undefined) | 4.07% [at 35.3 µM] |
| O=C(Oc1ccc(Br)cc1)N1CCN2CCC1CC2 | 0.922% |
| CN/C(=N\[N+](=O)[O-])NCC1CCOC1 (centres undefined) | 0.11% |
| CN1CCN(C(=O)O[C@H]2c3nccnc3C(=O)N2c2ccc(Cl)cn2)CC1 | -25.8% [at 35.3 µM] |
| CCC/C(=N\OCC)C1=C(O)CC(CC(C)SCC)CC1=O (centres undefined) | -1.08% |
| COC(=O)C1=CCCN(C)C1 | 4.78% [at 35.3 µM] |
| CCC(C)n1c(=O)[nH]c(C)c(Br)c1=O (centres undefined) | -9.54% |

tested on: not listed separately; test: qHTS assay to identify small molecule agonists of the AP-1 signaling pathway (AID 1159526); details: ME-180 (cervical carcinoma) AP-1-bla reporter, beta-lactamase FRET ratio, 5 h; series mostly up to 76.8 µM; activation: at the top concentration; note: % is set by controls: 0 for no effect and ±100 for the full control effect

| SMILES | activation |
| --- | --- |
| NC(=O)c1cc([N+](=O)[O-])cc([N+](=O)[O-])c1 | 2.81% [at 35.3 µM] |
| CN1CCC(O)(c2ccc(F)cc2)C(C(=O)c2ccc(F)cc2)C1 (centres undefined) | -7.22% [at 35.3 µM] |
| O=[N+]([O-])c1ccc2c3c(cccc13)CC2 | -10.5% |
| O=NN1CCCCC1 | 0.545% |
| CC(Oc1ccc(Oc2ncc(C(F)(F)F)cc2Cl)cc1)C(=O)O (centres undefined) | 1.06% |
| Clc1ccccc1N1CCNCC1 | -0.756% [at 35.3 µM] |
| CC(Cl)(Cl)[N+](=O)[O-] | -0.0161% |
| OCCBr | 2.56% |
| OC(Cn1cncn1)(c1ccc(F)cc1)c1ccccc1F (centres undefined) | -1.55% |
| N#CC(Cl)(Cl)Cl | -0.464% |
| CCCCOC(=O)c1ccccc1C(=O)O | -3.67% |
| N#Cc1c(Cl)cccc1Cl | -3.12% |
| CC(=O)Nc1cc([As](=O)(O)O)ccc1O | -2.39% [at 35.3 µM] |
| COP(N)(=S)Oc1ccccc1C(=O)OC(C)C (centres undefined) | -2.97% |
| CC1CCC(=O)O1 (centres undefined) | -1.93% |
| CC(COc1ccc(Oc2ccccc2)cc1)Oc1ccccn1 (centres undefined) | 1.39% |
| CNC(=O)Oc1ccc(N(C)C)c(C)c1 | 4.32% |

| SMILES | activation |
| --- | --- |
| O=[N+]([O-])c1cccc(O)c1 | -4.82% |
| CNC(=O)Oc1c(C(C)(C)C)cc(C)cc1C(C)(C)C | 9.92% |
| C[N+](C)=CCl | 0.695% |
| CCOC(=O)C(c1c(O)c2ccccc2oc1=O)c1c(O)c2ccccc2oc1=O | -12.1% [at 35.3 µM] |
| COCC(=O)N(c1c(C)cccc1C)N1CCOC1=O | -4.33% |
| Cc1ncc2n1-c1ccc(Cl)cc1C(c1ccccc1F)=NC2 | -1.26% [at 35.3 µM] |
| O=CNC(N1CCN(C(NC=O)C(Cl)(Cl)Cl)CC1)C(Cl)(Cl)Cl (centres undefined) | -0.158% |
| CCOC(=O)CP(=O)(OCC)OCC | -7.25% |
| C#C[C@]1(O)C=C[C@H]2[C@@H]3CCC4=CC(=O)CC[C@@H]4[C@H]3CC[C@@]21CC | 2.43% [at 35.3 µM] |
| O=C(Nc1ccccc1)N(Cc1ccc(Cl)cc1)C1CCCC1 | -11.4% |
| C[C@@H]1CN(C2CCC(C#N)(c3ccc(F)cc3)CC2)CC[C@]1(C(=O)O)c1ccccc1 (some centres undefined) | 5.03% [at 35.3 µM] |
| C[C@]12CC[C@H]3[C@@H](CC=C4C[C@@H](O)CC[C@@]43C)[C@@H]1CC[C@@H]2O | -1.59% [at 35.3 µM] |
| O=C(Oc1ccc(Br)cc1)N1CCN2CCC1CC2 | 2.35% |
| CN/C(=N\[N+](=O)[O-])NCC1CCOC1 (centres undefined) | -2.88% |
| CN1CCN(C(=O)O[C@H]2c3nccnc3C(=O)N2c2ccc(Cl)cn2)CC1 | 7.16% [at 35.3 µM] |
| CCC/C(=N\OCC)C1=C(O)CC(CC(C)SCC)CC1=O (centres undefined) | 14% |
| CCC(C)n1c(=O)[nH]c(C)c(Br)c1=O (centres undefined) | -5.9% |
